Results from PubChem BioAssay (EPA / NIEHS).
Records with an inconclusive call do not appear. Active and inactive are the calls of the source. Rule for the calls: active = hit-call score of the fitted dose curve at least 0.9, where 1 is the maximum; inconclusive = response in the unintended direction; inactive = score below 0.9.

Assay: Tanguay_ZF_120hpf_TRUN_legacy: (Legacy) Oregon State University Tanguay Lab 120 Hour Post-fertilization zebrafish Assay for Truncated Body (AID 2283655)
Experimental: Tanguay_ZF_120hpf_legacy is a whole embryo, multiplexed endpoint assay using zebrafish larvae exposed for 120 hours post fertilization on a 96-well plate.Tanguay_ZF_120hpf_TRUN_legacy is one of one assay component(s) measured or calculated from the Tanguay_ZF_120hpf_legacy assay. It is designed to make measurements of zebrafish development as detected with brightfield microscopy of developing zebrafish embryos.Data from the assay component Tanguay_ZF_120hpf_TRUN_legacy was analyzed into 1 assay endpoints. This assay endpoint, Tanguay_ZF_120hpf_TRUN_legacy, was analyzed in the positive analysis fitting direction relative to DMSO as the negative control and baseline of activity. Using a type of morphology reporter, gain-of-signal activity can be used to understand changes in developmentals as they relate to the whole embryo. To generalize the intended target to other relatable targets, this assay endpoint is annotated to the zebrafish development intended target family, where the subfamily is embryonic morphogenesis.
Zebrafish husbandry: Tropical 5D wild-type adult zebrafish were housed in at an approximate density of 1000 per 100 gallon tank at the Sinnhuber Aquatic Research Laboratory, Oregon State University, Corvallis, OR. Each tank was kept at standard laboratory conditions of 28C on a 14-h light/10-h dark photoperiod in fish water consisting of reverse osmosis water supplemented with a commercially available salt (Instant Ocean). Spawning funnels were placed into the tanks the night prior, and embryos were collected and staged. To increase bioavailability, the chorion was enzymatically removed using pronase (63.6mg/ml, >/= 3.5U/mg, Sigma-Aldrich: P5147) at 4 hours post fertilization (hpf) using a custom automated dechorionator.Chemical exposures: Six hpf dechorionated embryos were placed 1 embryo per well in a 96-well plate prefilled with 90 ul of EM using automated embryo placement systems (AEPS). Ten microliters of each row of dilution plate 2 was added to 2 exposure plates. The final DMSO concentration used was 0.64% (vol/vol). Thirty-two embryos were also exposed to 5uM trimethyltin chloride (positive control). Plates were sealed to prevent evaporation and foil covered to reduce light exposure and kept in a 28C incubator. Embryos were statically exposed until 120 hpf. At 24 hpf, embryos were assessed for photomotor response using a custom photomotor response analysis tool (PRAT) and for developmental toxicity endpoints (MO24: mortality at 24 hpf, DP: developmental progression, SM: spontaneous movement, and NC: notochord distortion). At 120 hpf, locomotor activity was measured using Viewpoint Zebralab and assessed for 18 endpoints. Zebrafish acquisition and analysis program (ZAAP), a custom program designed to inventory, acquire, and manage zebrafish data, was used to collect developmental endpoints as either present or absent (i.e., binary responses were recorded). If mortality occurred for an embryo (at either 24 or 120 hpf), the non-mortality endpoints were not measured.

With `CSC(=O)c1c(C(F)F)nc(C(F)(F)F)c(C(=O)SC)c1CC(C)C` as the molecule, how does the outcome read?
Its outcome is “inactive”.

Which outcome does the source give for `Cc1cc(C)nc(Nc2ccccc2)n1` here?
The outcome was “inactive”.

For `CC(C)(C)C(=O)C(Oc1ccc(Cl)cc1)n1cncn1` (stereo not given), which outcome is on record?
The outcome was “inactive”.

For `Nc1c(Cl)c(F)nc(OCC(=O)O)c1Cl`, which outcome is on record?
The outcome was “inactive”.

For `CCN(CC)c1nc(C)cc(OP(=S)(OC)OC)n1`, which outcome is on record?
Its outcome is “inactive”.

For `CN/C(=N\[N+](=O)[O-])NCc1cnc(Cl)s1`, which outcome is on record?
Its outcome is “inactive”.

For `CCOc1cc(C(C)(C)C)ccc1C1COC(c2c(F)cccc2F)=N1` (stereo not given), which outcome is on record?
Its outcome is “inactive”.

With `CS(=O)(=O)c1cc(C(F)(F)F)ccc1C(=O)c1cnoc1C1CC1` as the molecule, how does the outcome read?
Its outcome is “inactive”.

Which outcome does the source give for `COC(=O)NC(=S)Nc1ccccc1NC(=S)NC(=O)OC` here?
The outcome was “inactive”.

With `Cc1c(COC(=O)[C@@H]2[C@H](/C=C(\Cl)C(F)(F)F)C2(C)C)cccc1-c1ccccc1` as the molecule, how does the outcome read?
The outcome was “inactive”.

For `CCCN(CC)CC1COC2(CCC(C(C)(C)C)CC2)O1` (stereo not given), which outcome is on record?
The outcome was “inactive”.

Which outcome does the source give for `O=P(O)(O)CCCl` here?
Its outcome is “inactive”.

Which outcome does the source give for `Nc1cnn(-c2ccccc2)c(=O)c1Cl` here?
The outcome was “inactive”.

With `CCCCOCN(C(=O)CCl)c1c(CC)cccc1CC` as the molecule, how does the outcome read?
The outcome was “inactive”.

Which outcome does the source give for `C=C(C)CN(CC)c1c([N+](=O)[O-])cc(C(F)(F)F)cc1[N+](=O)[O-]` here?
The outcome was “inactive”.

Which outcome does the source give for `COC(=O)c1c(C(F)F)nc(C(F)(F)F)c(C2=NCCS2)c1CC(C)C` here?
Its outcome is “inactive”.

With `CCN(CC)C(=O)C(C)Oc1cccc2ccccc12` (stereo not given) as the molecule, how does the outcome read?
The outcome was “inactive”.

With `CCOC(=O)C(C)OC(=O)c1cc(Oc2ccc(C(F)(F)F)cc2Cl)ccc1[N+](=O)[O-]` (stereo not given) as the molecule, how does the outcome read?
The outcome was “inactive”.

With `CCCC(=NOCC)C1=C(O)CC(CC(C)SCC)CC1=O` (stereo not given) as the molecule, how does the outcome read?
The outcome was “inactive”.

For `CCCCC(O)(Cn1cncn1)c1ccc(Cl)cc1Cl` (stereo not given), which outcome is on record?
The outcome was “inactive”.

With `Cc1nc(N(C)C)nc(OC(=O)N(C)C)c1C` as the molecule, how does the outcome read?
The outcome was “inactive”.

Which outcome does the source give for `CC(C)Oc1cccc(NC(=O)c2ccccc2C(F)(F)F)c1` here?
Its outcome is “inactive”.

With `CS(=O)(=O)c1ccc(C(=O)C2C(=O)CCCC2=O)c([N+](=O)[O-])c1` as the molecule, how does the outcome read?
Its outcome is “inactive”.

Which outcome does the source give for `CNC(=O)Oc1cccc2ccccc12` here?
Its outcome is “inactive”.

Which outcome does the source give for `CC1(C)C(C=C(Cl)Cl)C1C(=O)OC(C#N)c1cccc(Oc2ccccc2)c1` (stereo not given) here?
Its outcome is “inactive”.

Which outcome does the source give for `CC(C)Nc1nc(Cl)nc(NC(C)C)n1` here?
The outcome was “inactive”.

For `CCNP(=S)(OC)O/C(C)=C/C(=O)OC(C)C` (stereo not given), which outcome is on record?
Its outcome is “inactive”.

For `CCOP(=S)(OCC)Oc1nc(Cl)n(C(C)C)n1`, which AC50 is on record?
Its AC50 is 8.3 µM (active).

Which outcome does the source give for `Cc1ccc(N=CN(C)C=Nc2ccc(C)cc2C)c(C)c1` here?
The outcome was “inactive”.

For `CCOP(=O)(OCC)Oc1nc(Cl)c(Cl)cc1Cl`, which outcome is on record?
Its outcome is “inactive”.

For `CN=C=S`, which outcome is on record?
Its outcome is “inactive”.

Which outcome does the source give for `CCOc1nc(C(Cl)(Cl)Cl)ns1` here?
The outcome was “inactive”.

For `COc1cc(OC)nc(NC(=O)NS(=O)(=O)c2ncccc2OCC(F)(F)F)n1`, which outcome is on record?
The outcome was “inactive”.

For `CC1(C)CCC(=Cc2ccc(Cl)cc2)C1(O)Cn1cncn1` (stereo not given), which outcome is on record?
The outcome was “inactive”.

For `COc1ccc(-c2ccccc2)cc1NNC(=O)OC(C)C`, which outcome is on record?
The outcome was “inactive”.

For `CC(C)N1C(=O)N(c2ccccc2)CSC1=NC(C)(C)C`, which outcome is on record?
The outcome was “inactive”.

Which outcome does the source give for `CCSC(=O)N1CCCCCC1` here?
The outcome was “inactive”.

With `CC1(C)CON(Cc2ccccc2Cl)C1=O` as the molecule, how does the outcome read?
The outcome was “inactive”.

For `CC(C)C1(C)N=C(c2ncccc2C(=O)O)NC1=O` (stereo not given), which outcome is on record?
The outcome was “inactive”.

For `Cn1c(-c2ccccc2)cc(-c2ccccc2)[n+]1C`, which outcome is on record?
Its outcome is “inactive”.
